# Results taken from PubChem BioAssay (Tox21).
# Values without a mark were called inactive. Results filed as inconclusive are left out. Where a call stands in place of a potency, no number is given. Calls of active or inactive are those of the source. Unless noted, the call rests on the fitted dose curve.
# Legend:
# [1] = Nuclear factor erythroid 2-related factor 2/antioxidant responsive element (Nrf2/ARE) small molecule agonists: qHTS cell viability counter screen in human keratinocytes (AID 1919968; active means well fitted curve in the direction sought with a large enough effect in the repeat runs; an effect the other way counts as inactive or inconclusive; further: nearly all actives have a fitted effect of over 55% in size); settings: KeratinoSens HaCaT ARE cells viability, CellTiter-Fluor, 24 h; series mostly up to 92.4 µM
# In short: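 CellTiter-Fluor fluorescence, read 1 h after reagent, gave viability in the same wells as the ARE-luciferase assay. KeratinoSens cells (1,500/well) had 23 h compound exposure at 37 C/5% CO2 following 5 h plating.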
# [2] = Nuclear factor erythroid 2-related factor 2/antioxidant responsive element (Nrf2/ARE) small molecule agonists: luciferase reporter gene qHTS assay in human keratinocytes (AID 1919969); settings: KeratinoSens HaCaT ARE-luciferase, luminescence, 24 h; series mostly up to 92.4 µM; further: nearly all actives have a fitted effect of over 35% in size
# [3] = target: Gonadotropin-releasing hormone receptor (Homo sapiens) (UniProt P30968); assay: Human gonadotropin-releasing hormone receptor (GnRHR) small molecule agonists, calcium flux assay in GnRHR-HEK293 cells (AID 1920063); settings: calcium flux fluorescence, agonist mode; series mostly up to 57.6 µM; further: nearly all actives have a fitted effect of over 35% in size
# In short: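 Agonist mode: compounds at 15 concentrations, in triplicate, went onto calcium dye-loaded GnRHR-HEK293 cells. Intracellular calcium was then followed as 480/540 nm fluorescence at 1 s intervals over 3 min.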
# [4] = target: KiSS-1 receptor (Homo sapiens) (UniProt Q969F8); assay: Human kisspeptin (KISS1R) small molecule agonists, calcium flux assay in KISS1R-HEK293 cells (AID 1920064; active means well fitted curve in the direction sought with a large enough effect in the repeat runs; an effect the other way counts as inactive or inconclusive); settings: KISS1R-HEK293, calcium flux fluorescence, agonist; series mostly up to 76.8 µM
# In short: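 Agonist mode: intracellular calcium rise tracked at 1 s intervals over 3 min (480/540 nm) immediately after compound addition to dye-loaded KISS1R-HEK293 stable cells. Each compound tested at 15 concentrations in triplicate.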
# [5] = G protein-coupled receptor (GPCR) small molecule agonists, calcium flux assay: HEK293 wild type cell line counter screen (AID 1920065); settings: HEK293 WT calcium flux, fluorescence, agonist mode; series mostly up to 57.6 µM
# In short: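 Calcium flux counter screen: compound added in agonist mode at 15 concentrations in triplicate to dye-loaded parental HEK293 cells. Fluorescence (480/540) read kinetically for 3 min; ATP served as positive control.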
# [6] = p53 small molecule agonists, cell-based qHTS assay with human liver microsomes (AID 1963577); settings: HCT-116 p53RE-bla with human liver microsomes, ratio, 16 h; series mostly up to 66 µM;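 further: p53 response element beta-lactamase reporter cells with liver microsomes plus NADPH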
# In short: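 p53RE-bla cells; 5 h settle, 37 C/5% CO2; cpd + HLM 0.5 mg/mL + NADPH 0.5 mg/mL (final); 16 h 37 C; LiveBLAzer 2 h RT dark; fluorescence readout.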
# [7] = p53 small molecule agonists, cell-based qHTS assay with rat liver microsomes (AID 1963578); settings: HCT-116 p53RE-bla, beta-lactamase ratio, 16 h; series mostly up to 66 µM
# In short: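 Rat liver microsome activation: microsomes 0.5 mg/mL, NADPH 0.5 mg/mL final; p53RE-bla cells, 16 h 37 C; LiveBLAzer readout, 2 h RT dark.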
# [8] = p53 small molecule agonists, cell-based qHTS assay with human liver microsomes: qHTS cell viability counter screen (AID 1963579); settings: p53RE-bla HCT-116 viability, ATP luminescence, 16 h, HLM; series mostly up to 66 µM; further: nearly all actives have a fitted effect of over 45% in size
# In short: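 Luminescent CellTiter-Glo read-out, 30 min at room temperature, gauged cytotoxicity in p53RE-bla cells exposed 16 h at 37 C to DMSO-dissolved compounds with metabolic activation by human liver microsomes and NADPH, each 0.5 mg/mL final.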
# [9] = p53 small molecule agonists, cell-based qHTS assay with rat liver microsomes: qHTS cell viability counter screen (AID 1963580); settings: p53RE-bla HCT-116 + rat microsomes, ATP viability, 16 h; series mostly up to 66 µM; further: nearly all actives have a fitted effect of over 45% in size
# In short: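 Cytotoxicity counter screen: intracellular ATP measured by CellTiter-Glo luminescence in the same wells as the beta-lactamase reporter read, on HCT-116 p53RE-bla cells exposed 16 h at 37 C to compounds with rat liver microsomes and NADPH, each 0.5 mg/mL final.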
# [10] = p53 small molecule agonists, cell-based qHTS assay: qHTS cell viability counter screen (AID 1963581); settings: p53RE-bla HCT-116 viability, ATP luminescence, 16 h; series mostly up to 66 µM; further: nearly all actives have a fitted effect of over 45% in size
# In short: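 Counter screen read by CellTiter-Glo luminescence (ATP content, 30 min at room temperature), run in the same wells as the beta-lactamase reporter read. HCT-116 p53RE-bla cells saw compounds for 16 h at 37 C.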
# [11] = p53 small molecule agonists, cell-based qHTS assay (AID 1963582; active means well fitted activation curve with a large enough effect in the signal ratio in the repeat runs, not every such curve was filed as active; the % refers to the signal ratio); settings: HCT-116 p53RE-bla reporter, beta-lactamase FRET ratio, 16 h; series mostly up to 66 µM
# In short: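 Read-out is beta-lactamase FRET fluorescence after 2 h at room temperature with LiveBLAzer B/G substrate. p53 response element-bla cells were treated 16 h at 37 C with compounds in DMSO, added 5 h after seeding.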
# [12] = cAMP Responsive Elements (CRE) small molecule agonists, cell-based qHTS assay (AID 1963590); settings: CRE-bla HEK293T, beta-lactamase FRET ratio, 3 h; series mostly up to 92.4 µM
# In short: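 Agonist mode: compound added to CRE-bla HEK 293T cells (2,000/well, 18 h after plating) for 3 h at 37 C/5% CO2. Reporter activity detected via FRET beta-lactamase substrate, 2 h room-temperature loading.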
# [13] = cAMP Responsive Elements (CRE) small molecule antagonists, cell-based qHTS assay (AID 1963591; active means well fitted inhibition curve with a large enough effect in the signal ratio in the repeat runs, not every such curve was filed as active; the % refers to the signal ratio); settings: CRE-bla HEK293T, beta-lactamase FRET ratio; series mostly up to 92.4 µM
# In short: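 Antagonist mode: compounds are added alongside the adenylyl cyclase activator NKH477 (0.25 uM final) to CRE-bla HEK293T cells for 3 h. LiveBLAzer FRET substrate, 2 h at room temperature, reports bla expression.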
# [14] = target: Beta-2 adrenergic receptor (Homo sapiens) (UniProt P07550); assay: Adrenergic beta2 receptor (ADRB2) small molecule antagonists, cell-based qHTS assay (AID 1963592); settings: CHO-ADRB2 cells, isoproterenol-stimulated cAMP HTRF ratio, 0.5 h; series mostly up to 92.4 µM; further: nearly all actives have a fitted effect of over 50% in size; further: potency means the concentration at half of the fitted maximal effect
# In short: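 Assay format: CHO-ADRB2 cells, 18-20hr seeding at 37C/5% CO2, then compound plus 1nM isoproterenol agonist mix for 0.5hr RT. Homogeneous time-resolved fluorescence cAMP detection after 1hr, expressed as 665/615 nm ratio.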
# [15] = target: D(2) dopamine receptor (Homo sapiens) (UniProt P14416); assay: Dopamine D2 receptor (DRD2) small molecule agonists, cell-based qHTS assay (AID 1963594); settings: HEK293-DRD2 cAMP HTRF, agonist mode, 30 min; series mostly up to 92.4 µM; further: nearly all actives have a fitted effect of over 35% in size
# In short: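 HEK293 cells stably expressing human DRD2, pre-treated with PDE inhibitor Ro20-1724 (0.1 mM final) and compound 10 min at room temperature, then stimulated with NKH477 (200nM […]) for 30 min. cAMP read by HTRF (665/620 nm).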
# [16] = target: D(2) dopamine receptor (Homo sapiens) (UniProt P14416); assay: Dopamine D2 receptor (DRD2) small molecule antagonists, cell-based qHTS assay (AID 1963595; active means well fitted inhibition curve with a large enough effect in the signal ratio in the repeat runs, with a control signal flat; the % refers to the signal ratio); settings: HEK293-DRD2 cAMP HTRF antagonist mode; series mostly up to 92.4 µM
# In short: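 HTRF cAMP read-out at 665 and 620 nm emission (340 nm excitation). Antagonist mode: compounds were tested against 12 nM quinpirole in DRD2-HEK293 cells, with 200 nM NKH477 raising cAMP and 0.1 mM Ro20-1724 blocking its breakdown.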
# Sequence of KiSS-1 receptor (Homo sapiens) (Q969F8 whole entry, looked up): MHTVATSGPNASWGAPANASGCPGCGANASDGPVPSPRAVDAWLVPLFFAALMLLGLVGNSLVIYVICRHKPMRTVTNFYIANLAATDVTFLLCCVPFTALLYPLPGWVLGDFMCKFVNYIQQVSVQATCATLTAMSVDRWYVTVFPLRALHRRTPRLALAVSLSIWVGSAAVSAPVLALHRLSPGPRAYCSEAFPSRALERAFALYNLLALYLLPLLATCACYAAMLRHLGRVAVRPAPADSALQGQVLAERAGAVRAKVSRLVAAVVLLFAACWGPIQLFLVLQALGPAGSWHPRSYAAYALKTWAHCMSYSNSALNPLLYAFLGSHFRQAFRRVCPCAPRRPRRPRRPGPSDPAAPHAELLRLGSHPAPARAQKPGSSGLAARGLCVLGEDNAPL
# Sequence of Gonadotropin-releasing hormone receptor (Homo sapiens) (P30968 whole entry, looked up): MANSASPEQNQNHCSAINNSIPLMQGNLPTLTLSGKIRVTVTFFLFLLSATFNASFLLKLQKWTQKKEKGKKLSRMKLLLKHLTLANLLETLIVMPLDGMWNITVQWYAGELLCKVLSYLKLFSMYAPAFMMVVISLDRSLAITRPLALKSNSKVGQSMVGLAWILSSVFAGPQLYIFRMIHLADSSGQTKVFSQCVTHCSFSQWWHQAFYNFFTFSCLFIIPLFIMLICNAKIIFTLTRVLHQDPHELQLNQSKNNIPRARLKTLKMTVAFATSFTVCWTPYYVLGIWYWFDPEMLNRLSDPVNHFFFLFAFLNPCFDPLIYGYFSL
# Sequence of Beta-2 adrenergic receptor (Homo sapiens) (P07550 whole entry, looked up): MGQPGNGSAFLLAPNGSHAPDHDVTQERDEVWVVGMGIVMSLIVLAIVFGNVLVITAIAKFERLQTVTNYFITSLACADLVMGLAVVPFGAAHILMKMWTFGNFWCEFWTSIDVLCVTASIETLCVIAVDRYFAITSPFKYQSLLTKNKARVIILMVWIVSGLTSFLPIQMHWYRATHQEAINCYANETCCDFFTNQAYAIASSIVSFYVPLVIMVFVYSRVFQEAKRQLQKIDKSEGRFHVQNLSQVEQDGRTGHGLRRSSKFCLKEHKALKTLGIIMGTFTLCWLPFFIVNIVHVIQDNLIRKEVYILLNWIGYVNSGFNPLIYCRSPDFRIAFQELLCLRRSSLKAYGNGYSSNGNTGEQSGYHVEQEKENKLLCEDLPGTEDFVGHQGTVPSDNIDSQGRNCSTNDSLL
# Sequence of D(2) dopamine receptor (Homo sapiens) (P14416 whole entry, looked up): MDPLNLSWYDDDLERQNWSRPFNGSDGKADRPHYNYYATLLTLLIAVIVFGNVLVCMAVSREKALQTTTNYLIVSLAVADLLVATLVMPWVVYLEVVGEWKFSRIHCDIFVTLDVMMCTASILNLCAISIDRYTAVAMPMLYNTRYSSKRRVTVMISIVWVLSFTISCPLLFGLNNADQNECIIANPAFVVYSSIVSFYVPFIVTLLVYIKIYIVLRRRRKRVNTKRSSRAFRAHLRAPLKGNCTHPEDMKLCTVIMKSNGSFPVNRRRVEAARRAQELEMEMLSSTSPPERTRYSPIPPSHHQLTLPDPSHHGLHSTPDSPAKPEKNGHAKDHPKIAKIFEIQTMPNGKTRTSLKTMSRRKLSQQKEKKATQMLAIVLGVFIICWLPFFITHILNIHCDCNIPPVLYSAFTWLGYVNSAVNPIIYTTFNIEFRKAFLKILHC
SMILES,Potency [1],Potency [2],Potency [3],outcome [4],outcome [5],Potency [6],Potency [7],Potency [8],Potency [9],Potency [10],Potency [11],Potency [12],Potency [13],Potency [14],Potency [15],Potency [16]
CC(C)NNC(=O)c1ccncc1,inactive,inactive,inactive,inactive,inactive,inactive,inactive,inactive,inactive,inactive,inactive,inactive,inactive,inactive,inactive,inactive
CC[C@H]1OC(=O)[C@H](C)[C@@H](O[C@H]2C[C@@](C)(OC)[C@@H](O)[C@H](C)O2)[C@H](C)[C@@H](O[C@@H]2O[C@H](C)C[C@H](N(C)C)[C@H]2O)[C@](C)(O)C[C@@H](C)C(=O)[C@H](C)[C@@H](O)[C@]1(C)O,inactive,inactive,inactive,inactive,inactive,inactive,inactive,inactive,inactive,inactive,inactive,inactive,inactive,inactive,inactive,–
NC(=O)N1c2ccccc2CC(=O)c2ccccc21,inactive,inactive,inactive,inactive,inactive,inactive,inactive,inactive,inactive,inactive,inactive,inactive,inactive,inactive,–,inactive
COC(=O)CCc1ccc(OCC(O)CNC(C)C)cc1 (stereo not given),inactive,inactive,inactive,inactive,inactive,inactive,inactive,inactive,inactive,inactive,inactive,inactive,inactive,9.44 µM (active),–,inactive
CC(C)(C)NCC(O)COc1cccc2c1C[C@H](O)[C@H](O)C2 (stereo not given in full),inactive,inactive,inactive,inactive,inactive,inactive,inactive,inactive,inactive,inactive,inactive,inactive,inactive,–,–,inactive
CCC1=C(C)CN(C(=O)NCCc2ccc(S(=O)(=O)NC(=O)NC3CCC(C)CC3)cc2)C1=O (stereo not given),inactive,inactive,inactive,inactive,inactive,inactive,inactive,inactive,inactive,inactive,inactive,–,–,inactive,inactive,inactive
Nc1ccc(C(=O)O)c(O)c1,inactive,inactive,inactive,inactive,inactive,inactive,inactive,inactive,inactive,inactive,inactive,–,inactive,inactive,inactive,inactive
O=c1[nH]c(=O)n([C@H]2C[C@H](O)[C@@H](CO)O2)cc1I,inactive,inactive,inactive,inactive,inactive,inactive,inactive,inactive,inactive,inactive,inactive,inactive,inactive,inactive,inactive,inactive
